Molecules are shown by their SMILES. ± gives the standard deviation.

The subject of the assay is Streptococcus suis HE06. Briefly: percent growth relative to DMSO control; higher = less growth inhibition. The following applies: 10 µM; incubation time 18 h. How it is done: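 CLSI broth microdilution: 5x10^4 CFU of Streptococcus suis (strain P1/7 or HE06) incubated with 10 µM Pathogen Box compound in cation-adjusted Mueller Hinton broth, 37 °C, 5% CO2, 18 h. Growth read as OD600 and expressed as percent of the DMSO-treated control (100%); mean ± SD of three independent experiments.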
For `Cc1cc(C2=NOC(c3cc(Cl)c(F)c(Cl)c3)(C(F)(F)F)C2)ccc1C(=O)NCc1ccc2c(c1)C(C)(C)OB2O` (centres undefined), the percent growth was 60.3 ± 9.8%. Take `Cc1nn(Cc2ccccc2)c(Cl)c1C(=O)NC1CCCCCC1`: the percent growth amounted to 107 ± 13%. In the case of `CO[C@@H]1CN(c2ccc(C#CC3(O)CN4CCC3CC4)c(Cc3ccccc3)n2)C[C@H]1O` (some centres undefined) it was 108 ± 2.9%. The value for `CO/N=C(\C(=O)OC)c1ccccc1CO/N=C(\C)c1cccc(C(F)(F)F)c1` was 102 ± 17%; that for `Nc1c2c(nc3sc4c(c13)CCCC4)CCCC2` was 76.3 ± 20%; that for `O=C1O[C@@H](CO)CN1c1cc(F)c(C2=CCN(Cc3ccccc3)CC2)c(F)c1` was 3.88 ± 0.8%. In the case of `Cc1nn(C)c(C)c1NS(=O)(=O)c1c(Cl)cc(-c2ccnc(N3CCNCC3)c2)cc1Cl` it was 94.8 ± 29%; in that of `CC(C)(C)C(O)C(Oc1ccc(-c2ccccc2)cc1)n1cncn1` (centres undefined), 86.7 ± 8.5%. On to `Cc1cccc(C(=O)Nc2ccnc(N(C)C3CCN(CC(C)C)CC3)c2)c1`, for which the percent growth came to 95.9 ± 30%. In the case of `CCc1nn(C)c(C(=O)NCc2ccc(Oc3ccc(C)cc3)cc2)c1Cl` it was 82.6 ± 11%; in that of `CO/C=C(/C(=O)OC)c1ccccc1Oc1cc(Oc2ccccc2C#N)ncn1`, 76.8 ± 3.1%.

Molecule `O=C1O[C@@H](COc2ccon2)CN1c1cc(F)c(C2=CCN(Cc3ccccc3)CC2)c(F)c1` returned a percent growth of 2.62 ± 3.7%. In the case of `CC1(C)OB(O)c2ccc(C3=NOC(c4cc(Cl)c(F)c(Cl)c4)(C(F)(F)F)C3)cc21` (centres undefined) it was 15.4 ± 15%; in that of `CC1COC(Cn2cncn2)(c2ccc(Oc3ccc(Cl)cc3)cc2Cl)O1` (centres undefined), 77 ± 5.4%.

The values above are taken from the supplement of paper PMC7866885, “A novel bicyclic 2,4-diaminopyrimidine inhibitor of Streptococcus suis dihydrofolate reductase” (PeerJ, 2021).
